# rCAG binder: r(CAG) repeat RNA binding; TO-PRO-1 dye displacement fluorescence; 370,000 tested, 1.3% active; inhibition, % at 3 µM;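 active means inhibition above the plate cutoff, the mean of all test compounds on that plate plus 3 SD, cut at about 35% in these data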;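 further: 0% = DMSO alone and 100% = 100 µM mitoxantrone as full dye displacement; higher means more dye released from RNA so lower well fluorescence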
# Myeloid diff MLP: promotes myeloid progenitor differentiation. ER-HoxA9 myeloid progenitors, lysozyme-GFP differentiation, flow cytometry. calls only at 10 µM. 360,000 tested, 1% active;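 active means normalized GFP-positive differentiation at or above the plate's own cutoff, the solvent-only control mean plus 3 SD; inconclusive means no clear call, values can overlap the other calls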;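 further: cells exposed to compound for four days before flow analysis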
# NR3A LBD binder: modulates the human NR3A ligand-binding domain | Tm shift relative to glycine control, % at 25 µM | 340,000 tested, 2.5% active | NR3A LBD differential scanning fluorimetry, Tm shift; 0% = protein alone, 100% = glycine-bound protein | AID 1259313;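 active means melting temperature shift of at least 10% of the positive control shift, at one fixed dose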
# FAS TE block: FAS thioesterase (human) inhibition; 360,000 tested, 0.67% active; inhibition, % at 15 µM; P49327; recombinant FAS-TE, OMFH fluorogenic substrate, fluorescence endpoint;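 active means compounds whose normalised, plate-corrected inhibition of enzyme fluorescence in the single-dose primary screen is 50% or more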;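 further: 0% = DMSO with enzyme and 100% = substrate without enzyme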
# MPTP block: permeability transition pore inhibition; isolated mouse mitochondria, Ca2+ swelling absorbance, 30 min; inhibition, % at 10 µM; 360,000 tested, 1.4% active; AID 602449;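 active means inhibition of 50% or more, scaled per plate between neutral and stimulator controls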;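 further: 0% = DMSO wells given calcium and 100% = 1 mM EGTA wells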
# Rh123 counter: Rhodamine 123 counter-screen of mitochondrial pore hits; 5,000 tested, 78% active; shares compounds with MPTP block; inhibition, % at 10 µM; isolated mitochondria, membrane potential, Rhodamine 123 fluorescence; in the data active means inhibition above about 22%;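 further: 0% = DMSO vehicle and 100% = positive control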
# * marks the source's active call; other numbers are inactive results; i = inactive; ? = inconclusive; . = not tested or not shown; + = active, no number; ! = a repeat was not active. In the library only some 5.7% were active in any assay of this set; here they are far more common.
SMILES,rCAG binder,Myeloid diff MLP,NR3A LBD binder,FAS TE block,MPTP block,Rh123 counter
C=CCNc1cccc2c1S(=O)(=O)N[C@@H](CC(C)C)CO2,4,.,.,.,.,.
CCOc1ccc(CN(C)c2ccc(S(=O)(=O)N3CCN(C)CC3)cc2[N+](=O)[O-])cc1OC,.,i,3,4,55*,93*
Nn1cnnc1N/N=C/c1ccc(Cl)c([N+](=O)[O-])c1,7,i,-2,10,0,.
CNC[C@H](CC1CCCCC1)NC[C@H](CO)NCC1(c2ccccc2)CC1,-6,i,2,-8,4,.
Cc1ccccc1NC(=O)c1cccc(S(=O)(=O)Nc2cccc(C(=O)O)c2)c1,4,i,2,-7,-1,.
Cc1nn(C)c(C(=O)NCc2ccc(Cl)cc2)c1Cl,-5,i,-2,-2,93*,86*
Cn1c(SCC(=O)c2ccccc2)nc2cccnc21,-5,i,-1,0,4,.
Cc1ccc(Nc2ccc([N+](=O)[O-])cn2)cc1Cl,13,i,14*,20,75*,69*
CNC(=O)Nc1ccc(Cl)cc1,4,i,-2,-8,96*,91*
CC(=NNC(=S)Nc1cccc(C)c1)c1ccccn1,6,?,-2,-2,52*,62*
O=C(O)c1cccc(S(=O)(=O)N(Cc2ccccc2)c2ccccc2)c1,12,i,-1,0,-1,.
CCC(CC)C(C(=O)NCc1ccccc1)N1CCN(CCN2CCOCC2)CC1 (stereo not drawn),0,i,.,.,-2,.
Fc1ccc(NC(=S)Nc2cc(Cl)ccc2Cl)cc1,3,i,0,4,58*,78*
CO/N=C/c1ccc(N2CCN(C(=O)c3ccc(F)cc3)CC2)c([N+](=O)[O-])c1,0,i,2,10,9,.
CCn1c(=O)c([N+](=O)[O-])c(N2CCSCC2)c2ccccc21,4,i,-1,15,5,.
COc1ccccc1OC(=O)Nc1ccc(Cl)cc1,-3,i,10,-2,58*,75*
FC(F)Oc1ccc(NC(=S)NCc2ccccc2)cc1,-2,i,4,-5,79*,81*
CC(=O)Nc1ccc(S(=O)(=O)NCCC(=O)OCC(=O)c2ccccc2)cc1,7,i,1,-5,0,.
CCCCc1ccc(S(=O)(=O)NNC(=S)NCc2ccco2)cc1,6,i,-6,-4,83*,65*
CC1CCC(C(C)C)C(OCC(O)CNC(C)c2ccccc2)C1 (stereo not drawn),-2,i,0,8,77*,25*
O=[N+]([O-])c1ccc2nc(SCc3ccccc3Cl)sc2c1,.,i,-1,30,98*,68*
COc1ccc(S(=O)(=O)Nc2ccc(-c3ccc4nncn4n3)cc2)c(OC)c1,8,i,4,-1,-3,.
CC1(C)CC(=O)N(CC(=O)N2CCN(Cc3ccc4c(c3)OCO4)CC2)c2ccccc2S1(=O)=O,1,.,.,.,.,.
CN(C)c1ccc(C=c2c3cc(O)ccc3n3c2cc(-c2ccccc2)[n+]3C)cc1,25,+,3,11,53*,59*
N#CC1=C(N)N2C(=C(C#N)C13CCCCC3)SC1CCCCC12O (stereo not drawn),0,i,-11,11,66*,72*
SMILES,rCAG binder,Myeloid diff MLP,NR3A LBD binder,FAS TE block,MPTP block,Rh123 counter
COC(=O)[C@]12C[C@H](CC(=O)N3CCCCC3)C(=O)N(CCC3=CCCCC3)C1=C[C@H](COCc1ccccc1)O[C@@H]2C,3,.,.,.,.,.
CC1CCN(C(=O)c2ncn3c2c(=O)[nH]c2ccc(Br)cc23)CC1,1,i,.,-7,0,.
CN(C(=O)c1cccc(NC(=O)Cc2ccc(NC(=O)C3CCCN(C(=O)CCc4ccccc4)C3)cc2)c1)C1CCCC1 (stereo not drawn),7,i,1,2,0,.
O=C(Nc1nc(-c2ccc(Cl)cc2)cs1)NC1CCCCC1,10,i,9,20,92*,88*
CCC(C)C(NC(=O)c1ccccc1NC(=O)c1ccc(OC)cc1)C(=O)NCCCn1ccnc1 (stereo not drawn),0,i,-1,-1,0,.
Cc1csc2c(N3CCN(S(=O)(=O)c4ccc(Cl)cc4)CC3)ncnc12,3,i,-1,2,67*,21*
CCN(CC)c1ccc2nc3ccc(N)cc3[n+](-c3ccccc3)c2c1,3,?,-2,-9,54*,24*
Cc1cc(OCC(=O)Nc2ccncc2)cc(C)c1Br,-3,i,-3,-4,91*,97*
COc1cc2c(cc1NC(=O)C(C)OC(=O)/C=C/c1ccc(OC(F)F)cc1)oc1ccccc12 (stereo not drawn),7,?,-30,31,3,.
O=S(=O)(c1ccc(Cl)c(NC(=S)N/N=C/c2c(F)cccc2F)c1)N1CCOCC1,12,i,-11,6,57*,47*
O=C(NCc1ccccn1)Nc1ccc(Cl)c(Cl)c1,2,i,2,6,51*,85*
CCOC(=O)c1[nH]c(C)c(C(=O)N2CCN(c3ccccc3)CC2)c1C,-3,i,-1,-5,-1,.
Cc1ccc(NC(=O)C2CCN(S(=O)(=O)c3ccc4c(c3)NC(=O)C(C)S4)CC2)cc1Cl (stereo not drawn),15,.,10*,23,96*,97*
Cc1sc2ncnc(N3CCN(S(=O)(=O)c4ccc(Br)cc4)CC3)c2c1C,3,i,-2,36,93*,110*
CC(=O)Nc1ccc(CN2CCCN(C)CC2)cc1,-1,i,1,-1,0,.
CC(=O)c1ccc(NC(=O)Nc2ccc(Cl)cc2)cc1,12,i,31*,12,85*,86*
O=C(Nc1cccc(Cl)c1)Nc1ccc(Br)cc1F,9,i,21*,6,75*,82*
CNc1nc(Oc2ccc3sc(C)nc3c2)c2sccc2n1,2,i,.,-4,1,.
CC1CCCCN1S(=O)(=O)c1ccc(C(=O)Nc2ccccc2-c2nc3ccccc3[nH]2)cc1 (stereo not drawn),7,i,30*,31,74*,75*
CC(=O)OCC(=O)N1CCN(C(=O)C(=O)c2cccc(C(F)(F)F)c2)CC1,0,.,.,.,.,.
O=C(NCCN1CCN(c2ccc([N+](=O)[O-])cc2)CC1)NCc1ccccc1,-1,i,-3,14,65*,76*
CCCCN1C[C@@H](COCc2ccccc2)Oc2cc(F)ccc2S1(=O)=O,1,.,.,.,.,.

# Source: PubChem
